Most compounds without a hit are left out; they make up all but 19% or so of the library.
HT1080 IDH1KD tx – qHTS for induction of synthetic lethality in tumor cells producing 2HG: qHTS for the HT-1080-IDH1KD cell line | Potency, µM (series often up to 46.1 µM), inactives show at the top dose activity, negative = toxicity, actives largely listed as cytotoxic | HT-1080 IDH1 knockdown viability, ATP luminescence, 48 h | 360,000 compounds, 2% hits;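 note: potency is the fitted concentration of half-maximal effect; 0% = DMSO wells and -100% = cell-free medium wells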
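% activity derives from luminescence (CellTiter-Glo), normalised to DMSO and no-cell wells. HT-1080-IDH1KD cells, 750/well, had 48 h compound exposure at 37 °C.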
TDP1 cell CPT – qHTS for Inhibitors of human tyrosyl-DNA phosphodiesterase 1 (TDP1): qHTS in cells in presence of CPT; Potency, µM (titrated, usually from 46.2 µM), without a hit: top-dose activity change, negative = growth inhibition, usual class: inhibitors; chicken DT40 Tdp1-/-;hTDP1 cells + 20 nM CPT, ATP luminescence, 48 h; 420,000 compounds, 12% hits; note: potency is the fitted concentration of half-maximal effect; nearly all actives have a fitted effect of over 55% in size
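Chicken DT40 Tdp1-/- cells stably complemented with human TDP1 were seeded at 400 cells/well in medium containing 20 nM camptothecin, exposed to pin-transferred compounds, and grown at 37 °C for at least 48 hr. Viability was read as ATP luminescence.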
IL1B secr inh – qHTS for Inhibitors of Inflammasome Signaling: IL-1-beta AlphaLISA Primary Screen | activity change, % at 57.5 µM | THP-1 LPS/ATP IL-1B secretion, AlphaLISA, 16 h; hits give low values | 360,000 compounds, 4.7% hits; in the data active = activity change below about -50%; inconclusive = mostly about -30% to -49%
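THP-1 cells pretreated 1 hr with compounds (up to 57.5 uM final), then stimulated with LPS (250 ng/mL final) plus ATP (1.25 mM final); secreted IL-1B measured by AlphaLISA after 16 hr, decreased signal indicating inhibition.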
DT40 TDP1 no CPT – qHTS for Inhibitors of human tyrosyl-DNA phosphodiesterase 1 (TDP1): qHTS in cells in absence of CPT; DT40 Tdp1-/- hTDP1 cells, no CPT, ATP luminescence, 48 h; 420,000 compounds, 15% hits; Potency, µM (series often up to 46.2 µM), for inactives: top-dose activity change, negative = growth inhibition, hits mostly inhibitors; note: potency is the fitted concentration of half-maximal effect; nearly all actives have a fitted effect of over 55% in size
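Luminescent ATP content (CellTiter-Glo) served as the growth readout. Knockout chicken DT40 cells expressing human TDP1 were exposed to compounds without camptothecin for a minimum 48 hr at 37 °C.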
HT1080NT lethal – qHTS for induction of synthetic lethality in tumor cells producing 2HG: qHTS for the HT-1080-NT fibrosarcoma cell line; HT-1080-NT fibrosarcoma viability, CellTiter-Glo ATP luminescence, 48 h; Potency, µM (series often up to 46.1 µM), for the others: at the highest dose activity, negative = less viability, most hits filed as cytotoxic; 360,000 compounds, 1.6% hits;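 note: NT is the 2HG producing partner of a matched IDH1 knockdown line; potency is the fitted concentration of half-maximal effect; 0% = DMSO-treated cells and -100% = media-only wells without cells; nearly all actives have a fitted effect of over 55% in size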
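Fibrosarcoma NT cells, 750 per well in 5% FBS RPMI, were exposed to compound for 48 hours. Viability: CellTiter-Glo luminescence.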
* marks the source's active call; other numbers are inactive results. Unless noted, calls come from the whole dose curve; as a rule, active = well fitted curve in the direction sought with a large enough effect; inconclusive = small, poorly fitted or top-dose-only effect, or another doubt; inactive = no such curve, though single readings can be large; an effect the other way counts as inactive or inconclusive. Unless noted, % is set by controls: 0 for no effect and ±100 for the full control effect.

`O=C(CSc1ccc(Cl)cc1)N/N=C/c1ccc([N+](=O)[O-])o1` gave HT1080 IDH1KD tx -30%, TDP1 cell CPT 16µM*, IL1B secr inh -29, DT40 TDP1 no CPT inconclusive and HT1080NT lethal -25%.
NCCCC[C@H](NC(=O)[C@@H]1CCCN1C(=O)[C@@H]1CSSC[C@H](NC(=O)CNC(=O)CNC(=O)CN)C(=O)N[C@@H](Cc2ccc(O)cc2)C(=O)N[C@@H](Cc2ccccc2)C(=O)N[C@@H](CCC(N)=O)C(=O)N[C@@H](CC(N)=O)C(=O)N1)C(=O)NCC(N)=O was read as TDP1 cell CPT -12% and DT40 TDP1 no CPT -4%.
Screening O=C(CCNS(=O)(=O)c1ccc(Cl)cc1)N1CCOCC1 returned HT1080 IDH1KD tx 2%, TDP1 cell CPT 6%, IL1B secr inh 5, DT40 TDP1 no CPT 14% and HT1080NT lethal -1%.
`COc1ccccc1N1CCN(C(=O)CCc2ccc(S(=O)(=O)NCC(C)C)cc2)CC1` gave HT1080 IDH1KD tx -4%, TDP1 cell CPT inconclusive, IL1B secr inh 0, DT40 TDP1 no CPT 23µM* and HT1080NT lethal -11%.
Screening CCOCCCNC(=O)C1(O)c2ccccc2NC(=O)N1c1ccc(Cl)cc1 (centres undefined) returned HT1080 IDH1KD tx 8%, TDP1 cell CPT -3%, IL1B secr inh -11, DT40 TDP1 no CPT 7% and HT1080NT lethal 17%.
`CC/C(=N\Nc1ccnc2cc(Cl)ccc12)c1ccc(O)cc1` gave HT1080 IDH1KD tx 16µM*, TDP1 cell CPT inconclusive, IL1B secr inh -20, DT40 TDP1 no CPT inconclusive and HT1080NT lethal 18µM*.
Screening CC(C)c1cc(Cn2c3ccccc3c(=O)n2C(C)CBr)on1 (centres undefined) returned HT1080 IDH1KD tx 0%, TDP1 cell CPT inconclusive, IL1B secr inh 0, DT40 TDP1 no CPT inconclusive and HT1080NT lethal -16%.
For CCOc1cc(CNCc2ccncc2)cc(Br)c1OCc1ccccc1F the results were HT1080 IDH1KD tx inconclusive, TDP1 cell CPT inconclusive, IL1B secr inh -13, DT40 TDP1 no CPT inconclusive and HT1080NT lethal inconclusive.
`CCCCCN1C(C(=O)c2ccccc2)=C(NC(=O)c2ccc(OC)cc2)c2ccccc2S1(=O)=O` gave TDP1 cell CPT inconclusive and DT40 TDP1 no CPT 23µM*.
`CCOC(=O)c1sc(=S)n(-c2ccccc2)c1SC` gave HT1080 IDH1KD tx 1%, TDP1 cell CPT -18%, IL1B secr inh -11, DT40 TDP1 no CPT -23% and HT1080NT lethal 2%.
Screening O=C(c1ccc(CS(=O)Cc2cccc(Cl)c2)o1)N1CCN(c2ccc(F)cc2)CC1 (centres undefined) returned HT1080 IDH1KD tx -2%, TDP1 cell CPT inconclusive, IL1B secr inh -11, DT40 TDP1 no CPT 16µM* and HT1080NT lethal -1%.
Screening COc1cccc(NC(=S)N2CCCC2c2ccc(OC)c(OC)c2)c1 (centres undefined) returned HT1080 IDH1KD tx 3%, TDP1 cell CPT -18%, IL1B secr inh -6, DT40 TDP1 no CPT 29µM* and HT1080NT lethal -5%.
Screening C[C@H](CO)N1C[C@H](C)[C@@H](CN(C)CC2CC2)OCc2cnnn2CCCC1=O returned HT1080 IDH1KD tx -4%, TDP1 cell CPT 13%, IL1B secr inh -15, DT40 TDP1 no CPT 1% and HT1080NT lethal -2%.
`N=c1c(C(=O)NC2CCCCC2)cc2c(=O)n3ccccc3nc2n1CCc1ccccc1` gave HT1080 IDH1KD tx 2%, TDP1 cell CPT inconclusive, IL1B secr inh 40, DT40 TDP1 no CPT 21µM* and HT1080NT lethal -1%.
For Cc1ccc(C)c(Nc2nc3nonc3nc2N2CCOCC2)c1 the results were HT1080 IDH1KD tx 11%, TDP1 cell CPT 0%, IL1B secr inh -10, DT40 TDP1 no CPT -7% and HT1080NT lethal 0%.
For CCOc1ccc(-n2c(SCc3ccc(C(=O)OC)o3)nc3c([nH]c4ccccc43)c2=O)cc1 the results were TDP1 cell CPT 23µM* and DT40 TDP1 no CPT inconclusive.
Screening Cc1cccc(C)c1NC(=O)CN1C(=O)COc2ccccc21 returned HT1080 IDH1KD tx 17%, TDP1 cell CPT 13%, IL1B secr inh 15, DT40 TDP1 no CPT -3% and HT1080NT lethal 10%.
